According to PubChem BioAssay (NCI):
About 83,000 compounds went through this panel and 20% of them were active in at least one assay; those are over-represented in the sample as a whole.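 Activity criterion: percent growth below 10, measured after cells in 96-well plates were exposed to a single compound concentration for 48 hours.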 Calls of active or inactive are those of the source.

Columns and labels:
Assay in all cases: NCI-60 one-dose screen, 48 h (100 = growth as untreated, 0 = no growth, -100 = all killed)
Details in all cases: 10 µM unless noted
NCI-H23 lung = test system: NCI-H23 lung
NCI-H226 lung = test system: NCI-H226 lung
NCI-H322M lung = test system: NCI-H322M lung
HOP-62 NSCLC = test system: HOP-62 NSCLC
NCI-H460 lung = test system: NCI-H460 lung
HOP-92 NSCLC = test system: HOP-92 NSCLC
NCI-H522 lung = test system: NCI-H522 lung
A549/ATCC NSCLC = test system: A549/ATCC NSCLC
786-0 renal = test system: 786-0 renal
COLO 205 colon = test system: COLO 205 colon

Measured: growth

Cc1ccc(-c2cc(-c3ccccc3C)[nH]c(=O)c2C#N)s1
inactive: NCI-H23 lung 92.4% | NCI-H226 lung 93.1% | NCI-H322M lung 79.1% | HOP-62 NSCLC 90.4% | NCI-H460 lung 98.7% | HOP-92 NSCLC 54% | NCI-H522 lung 87.5% | A549/ATCC NSCLC 87.9% | 786-0 renal 78.8% | COLO 205 colon 117%

Clc1cccc(Cl)c1/C=C/c1cc(/C=C/c2c(Cl)cccc2Cl)[nH]n1
active: NCI-H522 lung -9.35%
inactive: NCI-H23 lung 43.6% | NCI-H226 lung 30.6% | NCI-H322M lung 38.2% | HOP-62 NSCLC 49.7% | NCI-H460 lung 11.4% | HOP-92 NSCLC 102% | A549/ATCC NSCLC 38.7% | 786-0 renal 23.1% | COLO 205 colon 17.7%

O=C(CCCCCCN1CC(=O)N2[C@@H](c3ccccc3Cl)c3[nH]c4ccccc4c3C[C@H]2C1=O)NO
active: HOP-92 NSCLC -6.12%
inactive: NCI-H23 lung 76.8% | NCI-H226 lung 95.4% | NCI-H322M lung 81.8% | HOP-62 NSCLC 73.3% | NCI-H460 lung 67.8% | NCI-H522 lung 28.8% | A549/ATCC NSCLC 97% | 786-0 renal 83.8% | COLO 205 colon 59.6%

COc1cccc(-c2nc3sccn3c2/C=C/C(=O)c2ccc(C(F)(F)F)cc2)c1
inactive: NCI-H23 lung 95% | NCI-H226 lung 88.6% | NCI-H322M lung 87.5% | HOP-62 NSCLC 100% | NCI-H460 lung 83.7% | HOP-92 NSCLC 66.4% | NCI-H522 lung 55.6% | A549/ATCC NSCLC 85.1% | 786-0 renal 82.1% | COLO 205 colon 102%

O=C1/C(=C2/C=Nc3ccccc32)N(O)c2ccccc21
inactive: NCI-H23 lung 56.8% | NCI-H226 lung 77% | NCI-H322M lung 108% | HOP-62 NSCLC 95.6% | NCI-H460 lung 91.4% | HOP-92 NSCLC 124% | NCI-H522 lung 57.1% | A549/ATCC NSCLC 94.2% | 786-0 renal 104% | COLO 205 colon 104%

O=[N+]([O-])c1ccc(C2CC(c3ccccc3)=Nc3ccccc3S2)cc1 (stereo not given)
inactive: NCI-H23 lung 94.4% | NCI-H226 lung 118% | NCI-H322M lung 107% | HOP-62 NSCLC 112% | NCI-H460 lung 101% | HOP-92 NSCLC 81% | NCI-H522 lung 94.6% | A549/ATCC NSCLC 105% | 786-0 renal 105% | COLO 205 colon 118%

O=C(O)CN1C(=O)CCC1=O
inactive: NCI-H23 lung 104% | NCI-H226 lung 101% | NCI-H322M lung 123% | HOP-62 NSCLC 97.1% | NCI-H460 lung 115% | HOP-92 NSCLC 97.2% | NCI-H522 lung 103% | A549/ATCC NSCLC 98.4% | 786-0 renal 105% | COLO 205 colon 118%

Cc1ccc(Cl)cc1NC(=O)c1cc2ccccc2cc1O
active: NCI-H23 lung -30.4% | NCI-H226 lung -35.6% | NCI-H322M lung -3.32% | HOP-62 NSCLC -23.8% | NCI-H460 lung -22.5% | HOP-92 NSCLC -10.5% | NCI-H522 lung -18% | 786-0 renal -6.83% | COLO 205 colon 1.54%
inactive: A549/ATCC NSCLC 13.9%

COc1ccc(-c2c(N)n[nH]c2-c2ccc(Cl)cc2O)cc1OC
inactive: NCI-H23 lung 83.2% | NCI-H226 lung 79.8% | NCI-H322M lung 92.4% | HOP-62 NSCLC 91.5% | NCI-H460 lung 94.5% | HOP-92 NSCLC 69.2% | NCI-H522 lung 84.3% | A549/ATCC NSCLC 92.9% | 786-0 renal 86.6% | COLO 205 colon 113%

O=C1c2cccc(NCCN=Cc3cc([N+](=O)[O-])ccc3O)c2C(=O)c2c(NCCN=Cc3cc([N+](=O)[O-])ccc3O)cccc21
inactive: NCI-H23 lung 75% | NCI-H226 lung 77% | NCI-H322M lung 77% | HOP-62 NSCLC 55.4% | NCI-H460 lung 53.4% | HOP-92 NSCLC 62.4% | NCI-H522 lung 45% | A549/ATCC NSCLC 84.6% | 786-0 renal 82.6% | COLO 205 colon 55.9%

O=C(/C=C/c1ccc(Cl)nc1)c1ccc(Cl)cc1Cl
inactive: NCI-H23 lung 105% | NCI-H226 lung 103% | NCI-H322M lung 99.8% | HOP-62 NSCLC 106% | NCI-H460 lung 98% | HOP-92 NSCLC 110% | NCI-H522 lung 38.7% | A549/ATCC NSCLC 94.4% | 786-0 renal 86.8% | COLO 205 colon 111%

O=C(c1ccccc1)c1c(/C=C/c2ccccc2)nc2ccccc2c1/C=C/c1ccc(Br)cc1
inactive: NCI-H23 lung 94.5% | NCI-H226 lung 95.1% | NCI-H322M lung 96.7% | HOP-62 NSCLC 101% | NCI-H460 lung 106% | HOP-92 NSCLC 98.3% | NCI-H522 lung 88.2% | A549/ATCC NSCLC 98.1% | 786-0 renal 99.7% | COLO 205 colon 114%
